Experiment [1] in a line: NCI Yeast Anticancer Drug Screen. Data for the rad50 strain (AID 155).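 Further: 0% = growth of vehicle-only cultures of the same strain.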 The following applies: S. cerevisiae rad50 strain growth inhibition, stronger effect = higher value. Summed up:
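Genetically altered yeast (DNA repair pathway); compound treatment; growth inhibition vs vehicle ctrl.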

Experiment [2] in a line: NCI Yeast Anticancer Drug Screen. Data for the mec2-1 strain (AID 157). The following applies: S. cerevisiae mec2-1 strain, stronger effect = higher value. The method in brief:
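Yeast mec2-1 mutant treated with compound. Readout: growth inhibition vs vehicle controls.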

The nature of experiment [3]: NCI Yeast Anticancer Drug Screen. Data for the sgs1 mgt1 strain (AID 161).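 Further: 0% = growth of cultures given vehicle only.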 The following applies: S. cerevisiae sgs1 mgt1 strain, stronger effect = higher value. Summed up:
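Genetically altered yeast, compound exposure, growth inhibition relative to vehicle.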

Experiment [4] can be described thus: NCI Yeast Anticancer Drug Screen. Data for the cln2 rad14 strain (AID 165).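 Further: 0% = growth equal to vehicle treated cultures.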 The following applies: S. cerevisiae cln2 rad14 strain, stronger effect = higher value. Summed up:
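cln2 rad14 yeast strain; compound exposure; growth inhibition read vs vehicle controls.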

The nature of experiment [5]: NCI Yeast Anticancer Drug Screen. Data for the bub3 strain (AID 167). The following applies: S. cerevisiae bub3 mutant strain, stronger effect = higher value. The method in brief:
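Yeast carrying a defined mutation is treated with each compound, and growth is compared with that of vehicle-exposed cells to give inhibition.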

The nature of experiment [6]: NCI Yeast Anticancer Drug Screen. Data for the mlh1 rad18 strain (AID 175). The following applies: S. cerevisiae mlh1 rad18 strain growth inhibition, stronger effect = higher value. The method in brief: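 Yeast w/ defined DNA-repair lesions; compound exposure; growth vs vehicle controls → % inhibition.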
Setting [7] is: at 5.0 µM (retest, dose inferred, filed as 0.5).
Setting [8] is: at 50.0 µM (retest, dose inferred, filed as 5.0).

Compounds without any hit were thinned out: in the full panel of roughly 79,000, 15% have a hit. Values without a mark were called inactive. Calls of active or inactive are those of the source. No stated cut-off is given here; in the data, active means growth inhibition above about 70%; inactive means the rest.

For `OC1CCCC2CCCNC12` (configuration not stated), the growth inhibition was 84% (active) in experiment [1] (setting [7]); 97% (active) in experiment [1] (setting [8]); 86.4% (active) in experiment [1] (at 50.0 µM); 79% (active) in experiment [2] (setting [7]); 98% (active) in experiment [2] (setting [8]); 90% (active) in experiment [2] (at 50.0 µM). The growth inhibition is 97% (active) in experiment [3] (setting [7]); 98% (active) in experiment [3] (setting [8]); 90% (active) in experiment [3] (at 50.0 µM); 81% (active) in experiment [4] (setting [7]); 98% (active) in experiment [4] (setting [8]); 86.3% (active) in experiment [4] (at 50.0 µM). For the same compound, the growth inhibition is 96% (active) in experiment [5] (setting [7]); 98% (active) in experiment [5] (setting [8]); 91.8% (active) in experiment [5] (at 50.0 µM); 73% (active) in experiment [6] (setting [7]); 97% (active) in experiment [6] (setting [8]); 91.2% (active) in experiment [6] (at 50.0 µM).

Regarding `COS(=O)(=O)c1ccccc1`, the growth inhibition in experiment [1] (setting [7]) is 8%; in experiment [1] (setting [8]) it was -2%; in experiment [1] (at 50.0 µM), -2.5%; in experiment [2] (setting [7]) it was 0%; in experiment [2] (setting [8]), -2%; in experiment [2] (at 50.0 µM) it was -2.4%. Moreover, the growth inhibition in experiment [3] (setting [7]) was -4%; in experiment [3] (setting [8]), 4%; in experiment [3] (at 50.0 µM), 11.6%; in experiment [4] (setting [7]), 7%; in experiment [4] (setting [8]) it was -4%; in experiment [4] (at 50.0 µM), -16.8%. Further, the growth inhibition in experiment [5] (setting [7]) is 1%; in experiment [5] (setting [8]), 39%; in experiment [5] (at 50.0 µM), -4.55%; in experiment [6] (setting [7]), 8%; in experiment [6] (setting [8]) it was -1%; in experiment [6] (at 50.0 µM) it was 10.3%.

For `CCC1(O)C(=O)OCc2c1cc1n(c2=O)Cc2cc3cc4c(cc3nc2-1)OCO4` (configuration not stated), the growth inhibition was 97% (active) in experiment [1] (setting [7]); 92% (active) in experiment [1] (setting [8]); 86.6% (active) in experiment [1] (at 50.0 µM); 98% (active) in experiment [2] (setting [7]); 96% (active) in experiment [2] (setting [8]); 86.3% (active) in experiment [2] (at 50.0 µM). Also, the growth inhibition was 97% (active) in experiment [3] (setting [7]); 96% (active) in experiment [3] (setting [8]); 85.2% (active) in experiment [3] (at 50.0 µM); 90% (active) in experiment [4] (setting [7]); 91% (active) in experiment [4] (setting [8]); 73% (active) in experiment [4] (at 50.0 µM). The growth inhibition in experiment [5] (setting [7]) was 92% (active); in experiment [5] (setting [8]), 89% (active); in experiment [5] (at 50.0 µM), 90% (active); in experiment [6] (setting [7]), 93% (active); in experiment [6] (setting [8]), 79% (active); in experiment [6] (at 50.0 µM) it was 92.7% (active).

On to `CCOC(=O)C(Cl)Cl`, for which the growth inhibition in experiment [1] (setting [7]) is -1%; in experiment [1] (setting [8]), 0%; in experiment [1] (at 50.0 µM), -32.4%; in experiment [2] (setting [7]) it was 3%; in experiment [2] (setting [8]), -2%; in experiment [2] (at 50.0 µM), -2.7%. Besides, the growth inhibition is 0% in experiment [3] (setting [7]); -2% in experiment [3] (setting [8]); -5.25% in experiment [3] (at 50.0 µM); -2% in experiment [4] (setting [7]); -4% in experiment [4] (setting [8]); -39.8% in experiment [4] (at 50.0 µM). Moreover, the growth inhibition in experiment [5] (setting [7]) is 1%; in experiment [5] (setting [8]), -5%; in experiment [5] (at 50.0 µM), -18.3%; in experiment [6] (setting [7]) it was 2%; in experiment [6] (setting [8]), -2%; in experiment [6] (at 50.0 µM) it was 33.4%.

In the case of `CC(=O)[O][Sn]([c]1ccccc1)([c]1ccccc1)[c]1ccccc1`, the growth inhibition in experiment [1] (setting [7]) was 97% (active); in experiment [1] (setting [8]) it was 99% (active); in experiment [1] (at 50.0 µM), 91.1% (active); in experiment [2] (setting [7]) it was 99% (active); in experiment [2] (setting [8]), 99% (active); in experiment [2] (at 50.0 µM), 93.4% (active). Besides, the growth inhibition was 98% (active) in experiment [3] (setting [7]); 98% (active) in experiment [3] (setting [8]); 93.6% (active) in experiment [3] (at 50.0 µM); 90% (active) in experiment [4] (setting [7]); 98% (active) in experiment [4] (setting [8]); 92.8% (active) in experiment [4] (at 50.0 µM). Further, the growth inhibition is 98% (active) in experiment [5] (setting [7]); 96% (active) in experiment [5] (setting [8]); 92.1% (active) in experiment [5] (at 50.0 µM); 100% (active) in experiment [6] (setting [7]); 99% (active) in experiment [6] (setting [8]); 91.4% (active) in experiment [6] (at 50.0 µM).

Take `COC(=O)c1ccc([As]=O)cc1N` (configuration not stated): the growth inhibition in experiment [1] (setting [7]) was 2%; in experiment [1] (setting [8]), 6%; in experiment [1] (at 50.0 µM), 98.7% (active); in experiment [2] (setting [7]), 1%; in experiment [2] (setting [8]), 4%; in experiment [2] (at 50.0 µM), 99.5% (active). Further, the growth inhibition was -1% in experiment [3] (setting [7]); 4% in experiment [3] (setting [8]); 99.3% (active) in experiment [3] (at 50.0 µM); -2% in experiment [4] (setting [7]); -6% in experiment [4] (setting [8]); 98.5% (active) in experiment [4] (at 50.0 µM). The growth inhibition in experiment [5] (setting [7]) is 3%; in experiment [5] (setting [8]), 2%; in experiment [5] (at 50.0 µM), 98.8% (active); in experiment [6] (setting [7]) it was 2%; in experiment [6] (setting [8]), 7%; in experiment [6] (at 50.0 µM) it was 99% (active).

Regarding `ClCc1ccncc1`, the growth inhibition was 38% in experiment [1] (setting [7]); 73% (active) in experiment [1] (setting [8]); 54.9% in experiment [1] (at 50.0 µM); 26% in experiment [2] (setting [7]); 46% in experiment [2] (setting [8]); 47.2% in experiment [2] (at 50.0 µM). The growth inhibition in experiment [3] (setting [7]) was 55%; in experiment [3] (setting [8]) it was 69%; in experiment [3] (at 50.0 µM), 69.4%; in experiment [4] (setting [7]), 38%; in experiment [4] (setting [8]) it was 57%; in experiment [4] (at 50.0 µM), 51%. Further, the growth inhibition in experiment [5] (setting [7]) is 31%; in experiment [5] (setting [8]) it was 73% (active); in experiment [5] (at 50.0 µM), 58%; in experiment [6] (setting [7]) it was 25%; in experiment [6] (setting [8]), 66%; in experiment [6] (at 50.0 µM) it was 57.6%.

As to `O=P(c1cccc(C(F)(F)F)c1)(c1cccc(C(F)(F)F)c1)c1cccc(C(F)(F)F)c1.O=P(c1cccc(C(F)(F)F)c1)(c1cccc(C(F)(F)F)c1)c1cccc(C(F)(F)F)c1.[Cl][Sn]([Cl])([Cl])[Cl]`, the growth inhibition was 3% in experiment [1] (setting [7]); 79% (active) in experiment [1] (setting [8]); 31.7% in experiment [1] (at 50.0 µM); 3% in experiment [2] (setting [7]); 83% (active) in experiment [2] (setting [8]); 18.5% in experiment [2] (at 50.0 µM). For the same compound, the growth inhibition in experiment [3] (setting [7]) was 3%; in experiment [3] (setting [8]) it was 79% (active); in experiment [3] (at 50.0 µM), -5.9%; in experiment [4] (setting [7]), -10%; in experiment [4] (setting [8]), 73% (active); in experiment [4] (at 50.0 µM), 62.8%. For the same compound, the growth inhibition in experiment [5] (setting [7]) is 4%; in experiment [5] (setting [8]), 89% (active); in experiment [5] (at 50.0 µM), 48.8%; in experiment [6] (setting [7]), 9%; in experiment [6] (setting [8]), 81% (active); in experiment [6] (at 50.0 µM) it was 61.1%.

With `Cc1cc(CCN)c(C)c2c1sc1ccccc12`, the growth inhibition in experiment [1] (setting [7]) is 21%; in experiment [1] (setting [8]), 99% (active); in experiment [1] (at 50.0 µM), 99.7% (active); in experiment [2] (setting [7]), 92% (active); in experiment [2] (setting [8]) it was 100% (active); in experiment [2] (at 50.0 µM), 94.3% (active). The growth inhibition was 89% (active) in experiment [3] (setting [7]); 100% (active) in experiment [3] (setting [8]); 99.7% (active) in experiment [3] (at 50.0 µM); 98% (active) in experiment [4] (setting [7]); 99% (active) in experiment [4] (setting [8]); 89% (active) in experiment [4] (at 50.0 µM). For the same compound, the growth inhibition in experiment [5] (setting [7]) is 97% (active); in experiment [5] (setting [8]), 99% (active); in experiment [5] (at 50.0 µM), 95.1% (active); in experiment [6] (setting [7]), 81% (active); in experiment [6] (setting [8]) it was 100% (active); in experiment [6] (at 50.0 µM), 99.7% (active).

The values above are taken from PubChem BioAssay (NCI).
